Consider 26 compounds from PubChem BioAssay (NCATS).

Each structure is given as a SMILES string. Results filed as inconclusive are left out. A number with no mark means an inactive call. Activity calls are given as the source filed them. Calls come from the whole dose curve; as a rule, active = well fitted inhibition curve with a large enough effect; inconclusive = small, poorly fitted or top-dose-only effect; inactive = flat fitted curve, though single readings scatter.

The subject of assay [1] is CRL-7250. Put plainly: Cytotoxic Profiling of Annotated Libraries Using Quantitative High-Throughput Screening (AID 1296008). Note: nearly all actives have a fitted effect of over 60% in size. To be noted: Five cell lines viability, CellTiter-Glo ATP luminescence, 48-72 h; max response: active compounds read low. In outline: (§1)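 Cytotoxicity was measured as CellTiter-Glo ATP luminescence, read after 10 min at room temperature. Compound treatment of the cells lasted 48 or 72 hr at 37 degrees Celsius in a qHTS format.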

Assay [2] concerns HEK293. The assay is described as above. As to conditions: Five cell lines viability, CellTiter-Glo ATP luminescence, 48-72 h; max response: active compounds read low. The method in brief: as §1
(In general: ATP-based viability assays read luminescence as a measure of living cells.)
% is set by controls: 0 for no effect and ±100 for the full control effect; potency is the fitted concentration of half-maximal effect.

With `CC1(C)CCC2(C(=O)OC3OC(CO)C(O)C(O)C3O)CCC3(C)C(=CCC4C5(C)CCC(OC6OC(C(=O)O)C(OC7OC(CO)C(O)C(O)C7O)C(OC7OC(CO)C(O)C(O)C7O)C6O)C(C)(C)C5CCC43C)C2C1` (configuration not stated), the max response in assay [1] is 3.03%; in assay [2] it was 4.12%.
For `CC(C)C(N)C(=O)OCCOCn1cnc2c(=O)[nH]c(N)nc21` (configuration not stated) the same measures were 2.37% and 1.16%.
For the compound `COc1cc2ncnc(Nc3ccc(O)cc3)c2cc1OC`, the outcome in assay [1] was inactive. Moreover, the max response in assay [2] was -8.09%.
With `C=C1CCC2C(C)(COC(C)=O)CCCC2(C)C1CCC(C)CC(=O)O` (configuration not stated), in assay [1], the max response was -3%. Also, the compound was classed as inactive in assay [2].
For `C=CC(C)(C)c1[nH]c2ccccc2c1C[C@@H]1NC(=O)[C@H](Cc2c[nH]c3ccccc23)NC1=O`, the max response in assay [1] is 3.43%; in assay [2], -1.95%.
In the case of `C[C@@H]1CN(Cc2ccccc2)C[C@H]1c1nc2c(cnn2C2CCOCC2)c(=O)[nH]1`, the max response was -0.22% in assay [1] and 2.89% in assay [2].
Consider `C=CC1(C)C=C2CCC3C(C)(C)C(O[C@@H]4O[C@@H](CO)[C@H](O)[C@H]4O)CCC3(C)C2CC1O[C@@H]1O[C@H](C)[C@H](O)[C@H](O)[C@H]1O` (some centres not stated), for which the max response in assay [1] is -0.496%; in assay [2], -0.0102%.
Turning to `CCC(Nc1ncnc2nc[nH]c12)c1nc2cccc(F)c2c(=O)n1-c1ccccc1` (configuration not stated), the figures for the max response in assay [1] and in assay [2] were -7.4% and -7.81%, respectively.
In the case of `C=C1C[C@@]23CCC4[C@@](C)(CCC[C@@]4(C)C(=O)OC)C2CC[C@@H]1C3` (some centres not stated), the compound was classed as inactive in assay [1] and in assay [2].
Regarding `CS(=O)(=O)c1ccc([C@H](CC2CCCC2)C(=O)Nc2nccs2)cc1`, the max response in assay [1] is 1.1%; in assay [2] it was -58%.
For `Cc1cc(C(N)=O)ccc1-n1c(CCC(=O)O)ccc1-c1ccc(-n2ccnc2)cc1` the same measures were 1.88% and -3.97%.
With `OC[C@H]1O[C@@H](OCCc2ccc(O)cc2)[C@H](O[C@@H]2OC[C@](O)(CO)[C@H]2O)[C@@H](O)[C@@H]1O`, the max response in assay [1] is -6.14%; in assay [2], 0.652%.
Turning to `CCC(COC)n1nnc2c(Nc3ccc(OC)cc3C)nc(C)cc21` (configuration not stated), in assay [1], the compound was classed as inactive. The max response in assay [2] was -7.21%.
Regarding `Cc1c(NC(=O)c2cc(C(N)=O)nc3cc(F)ccc23)c(C(F)(F)F)nn1Cc1ccc(C#N)cc1`, the max response in assay [1] was -21.4%. Also, the Potency in assay [2] is 0.0862 µM (active).
For the compound `Cc1cc(C(=O)N2CCCCc3ccccc32)ccc1CNC(=O)N1CCC[C@H]1C(=O)N(C)C`, the max response was -2.89% in assay [1] and -0.739% in assay [2].
Consider `C=C1C(=O)OC2C1C(O)CC1(C)C(O)CCC(C=O)C21` (configuration not stated), for which the result in assay [1] was inactive. In addition, the max response in assay [2] was -0.284%.
In the case of `CC(C)(O)c1ccc2c(c1)C(O)C[C@H]1[C@](C)(C(=O)O)CCC[C@]21C` (some centres not stated), the max response in assay [1] was 1.1%; in assay [2], 0.619%.
For `Cc1ccc(C)c(OCCn2cc(C(=O)O)c3ccccc32)c1` the same measures were -3.65% and -0.983%.
For the compound `CC(C)(C)NCCCNC(=O)c1cccc(Br)c1`, in assay [1], the compound was classed as inactive. For the same compound, in assay [2], the max response is 0.813%.
Turning to `CC1=C(C)C(=O)OC(C(C)C2CCC3C4CC=C5CC(OC6OC(COC7OC(CO)C(O)C(O)C7O)C(O)C(O)C6O)CC(O)C5(C)C4CCC23C)C1` (configuration not stated), the max response in assay [1] was -1.46%; in assay [2] it was -1.67%.
As to `COC(=O)N[C@H](C(=O)N1[C@@H]2CC[C@@H](C2)[C@H]1c1nc2ccc(-c3ccc4c(c3)C(F)(F)c3cc(-c5cnc([C@@H]6CCC7(CC7)N6C(=O)[C@@H](NC(=O)OC)C(C)C)[nH]5)ccc3-4)cc2[nH]1)C(C)C`, the max response in assay [1] was -2.17%. In addition, the Potency in assay [2] was 3.99 µM (active).
As for `Cc1cc(Nc2cc(N3CCN(C)CC3)nc(/C=C/c3ccccc3)n2)n[nH]1`, the Potency was 5.8 µM (active) in assay [1] and 3.66 µM (active) in assay [2].
On to `CC1CCC2(C=O)C(CO)=CCCC2C1(C)CC(=O)O` (configuration not stated), for which the max response in assay [1] was 1.72%; in assay [2] it was -8.27%.
With `COc1cc([C@H]2c3cc(O)c(OC)cc3C[C@@H](CO[C@@H]3O[C@H](CO)[C@@H](O)[C@H](O)[C@H]3O)[C@@H]2CO)ccc1O`, the max response was -6.95% in assay [1] and -2.47% in assay [2].
The like results for `CC(C)=CCC/C(C)=C/CC/C(C)=C/COC1OC(COC2OCC(OC3OCC(O)C(O)C3O)C(O)C2O)C(O)C(OC2OC(C)C(OC3OC(C)C(OC4OCC(OC5OC(C)C(O)C(O)C5O)C(O)C4O)C(O)C3O)C(O)C2O)C1O` (configuration not stated) were, in that order, 1.98% and 4.79%.
Regarding `C=CC/C=C\C/C=C\CCCCCCCc1cccc(O)c1C(=O)O`, in assay [1], the result was inactive. The max response in assay [2] was -5.53%.
